6 sequences from the supplement of paper PMC6555819 can be followed below.

Holding throughout (test): PBM binding z-score (relative to random genomic background probes); higher = stronger binding; sequences stand for … in GC…GCGATTGACAGCGTAGAATGAAGG
The subject of test [1] is FXR:RXRa (NR concentration 270 nM, RXRa partner concentration 90 nM). The gist of the method: (§1)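 Random background probes are the reference for binding z-scores. These scores derive from regression-normalized fluorescence on custom Agilent 4×180K protein-binding microarrays incubated 1 h with ligand-free nuclear receptor dimers. Binding was detected with antibodies against each partner (one per run).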

Test [2] deals with LXRa:RXRa (NR concentration 270 nM, RXRa partner concentration 90 nM). The method, boiled down:
as §1

Test [3] concerns LXRa homodimer (NR concentration 270 nM). The gist of the method: as §1
The test system of test [4] is LXRb:RXRa (NR concentration 270 nM, RXRa partner concentration 90 nM). The method, boiled down: as §1
Test [5] deals with LXRb homodimer (NR concentration 270 nM). The gist of the method:
as §1

The test system of test [6] is PPARa:RXRa (NR concentration 270 nM, RXRa partner concentration 90 nM). The gist of the method: as §1
For test [7], the system named is PPARg:RXRa (NR concentration 180 nM, RXRa partner concentration 90 nM). The gist of the method:
as §1

For test [8], the system named is PPARg:RXRa 270nM:90nM, anti-RXR (NR concentration 270 nM, RXRa partner concentration 90 nM). The method, boiled down: as §1
The subject of test [9] is PPARg:RXRa 30nM:10nM, anti-RXR (NR concentration 30 nM, RXRa partner concentration 10 nM). The method, boiled down:
as §1

Test [10] deals with PPARg:RXRa 90nM:30nM, anti-RXR (NR concentration 90 nM, RXRa partner concentration 30 nM). The gist of the method:
as §1

The test system of test [11] is PPARg:RXRa DBDmut IVT, anti-RXR (DBD mutation: RXRa K156A/R161A, NR concentration 270 nM, RXRa partner concentration 90 nM). The method, boiled down: as §1
Test [12] deals with PPARg:RXRa IVT, anti-PPARg (NR concentration 270 nM, RXRa partner concentration 90 nM). The gist of the method:
as §1

The subject of test [13] is PPARg DBDmut:RXRa IVT, anti-PPARg (DBD mutation: PPARg1 K132A/R137A, NR concentration 270 nM, RXRa partner concentration 90 nM). The gist of the method:
as §1

The test system of test [14] is PPARg DBDmut IVT, anti-PPARg (DBD mutation: PPARg1 K132A/R137A, NR concentration 270 nM). The gist of the method:
as §1

Test [15] deals with PPARg homodimer (NR concentration 180 nM). The gist of the method:
as §1

In test [16] the test system is PXR:RXRa (NR concentration 270 nM, RXRa partner concentration 90 nM). The method, boiled down:
as §1

Test [17] deals with PXR homodimer (NR concentration 270 nM). The gist of the method: as §1
Test [18] deals with RARa:RXR (NR concentration 270 nM, RXRa partner concentration 90 nM). The method, boiled down: as §1
Test [19] has as its system RARa homodimer (NR concentration 270 nM). The method, boiled down: as §1
Test [20] relates to RARb:RXRa (NR concentration 270 nM, RXRa partner concentration 90 nM). The method, boiled down:
as §1

Consider TCTAGTTGGTCAAAGGTCACAGACTCGAAATGCG, for which the PBM binding z-score stood at 6.15 in [1]; 6.04 in test [2]; 3.48 in test [3]; 5.55 in [4]; 1.44 in test [5]; 6.87 in [6]. For the same sequence, the PBM binding z-score in test [7] was 11.5; in test [8], 10; in test [9], 10.8; in test [10] it was 11.2; in test [11], 3.8; in test [12] it was 6.51. The PBM binding z-score in [13] was determined as 1.4; in [14], 1.43; in test [15], 5.86; in test [16], 6.19; in test [17], 1.54; in test [18], 7.67. For the same sequence, the PBM binding z-score stood at 3.5 in [19] and 5.12 in test [20].

On to ACTATTAGTTGAGACGAGGGCAACAGATAGGTTG, for which the PBM binding z-score in [1] is 0.212; in test [2], -0.0273; in [3] it was -0.073; in test [4], 0.0186; in test [5] it was 0.272; in test [6], 0.442. Besides, the PBM binding z-score in test [7] is 0.846; in test [8] it was -0.171; in test [9], 0.0997; in [10], -0.129; in test [11] it was 0.565; in [12], 0.556. The PBM binding z-score stood at 0.565 in test [13]; 1.23 in test [14]; 0.704 in test [15]; 1.13 in test [16]; 0.384 in test [17]; 0.971 in test [18]. Further, the PBM binding z-score stood at 0.692 in test [19] and 0.75 in test [20].

For the sequence CCAGACAGGTGAAAGGTAACTGAGTCTGGTACGC, the PBM binding z-score is 0.744 in test [1]; 0.866 in test [2]; -0.565 in [3]; 0.528 in test [4]; -0.541 in test [5]; 3.52 in [6]. For the same sequence, the PBM binding z-score in test [7] came to 6.16; in test [8], 6.38; in [9], 4.81; in test [10], 5.99; in [11], 2.15; in test [12] it was 3.28. For the same sequence, the PBM binding z-score in [13] is -0.148; in test [14], -0.636; in test [15], 1.11; in test [16], 0.918; in test [17] it was -0.224; in [18], 1.83. Also, the PBM binding z-score in test [19] came to 0.0845; in [20] it was 1.28.

Consider CCTACTAGGCCAAAGGTCATTGATTCCAATGCTC, for which the PBM binding z-score in test [1] turned out to be 5.07; in test [2] it was 5.49; in [3] it was 4.69; in [4], 5.36; in test [5], 1.48; in test [6], 6.66. Besides, the PBM binding z-score came to 12.3 in test [7]; 10.5 in [8]; 11.4 in test [9]; 11.8 in test [10]; 6.51 in [11]; 7.41 in test [12]. In addition, the PBM binding z-score turned out to be 1.46 in test [13]; 1.49 in test [14]; 3.89 in test [15]; 5.56 in test [16]; 2.25 in test [17]; 6.39 in [18]. For the same sequence, the PBM binding z-score in [19] worked out at 2.46; in [20], 4.79.

Take CCTGCTAGGTTAATGGTCAGCTAAAGCAGCTCGC: the PBM binding z-score in test [1] was -0.16; in [2], 0.22; in test [3] it was -0.415; in [4], 0.0198; in test [5], -0.231; in test [6], 0.798. The PBM binding z-score in test [7] amounted to 1.47; in test [8], 3.16; in [9], 0.835; in [10], 2.53; in test [11], 2.01; in test [12] it was 1.36. The PBM binding z-score is -0.242 in [13]; -0.61 in test [14]; 0.222 in test [15]; -0.336 in test [16]; -0.337 in [17]; 0.0339 in test [18]. For the same sequence, the PBM binding z-score in test [19] is -0.547; in test [20] it was 1.26.

With TCATATAGTTAAATGCTAGGTGAAAGTCCGATCT, the PBM binding z-score in test [1] is 0.982; in [2], 0.66; in test [3], 0.335; in [4], 0.729; in [5], 0.331; in test [6], 0.834. For the same sequence, the PBM binding z-score in [7] was 0.464; in [8], 2.11; in [9], 3.69; in test [10] it was 2.89; in test [11] it was 2.22; in test [12], 0.879. Further, the PBM binding z-score came out at 0.746 in [13]; 1.69 in [14]; 1.11 in test [15]; 0.631 in test [16]; 0.356 in [17]; 0.763 in test [18]. In addition, the PBM binding z-score in test [19] was found to be 1.49; in [20] it was 0.272.
